# This excerpt belongs to a sample that is enriched for the strongest signals.
# B1: Pwp6 (Candida glabrata) (protein)
# chain: MGSSHHHHHHSSGLVPRGSHMASANLPKLTNICQIPDNVKKTSGFKGEIRRIGLFPPGGDYTYLLKFPSTGSTASDTISLTTKPQLSTSGWFPSLFGHTYFIKADLLVYMVAYFVPTETGEYTFKLVNSDDAAVMYVGNPSAFPCGSIDTWPEPRKEDINVCDKISASTKLYMEKGLAYPVRLVWYNGGGDGQFNAQFIDPSGTTHTDWNGYVWQYDACTDCDYK
# Key:
# Assay in all cases: glycan array binding signal (z-score within array); higher = stronger binding
# Settings in all cases: glycan notation: IUPAC condensed, linker removed
# [1] = target: Fuc(a1-2)Gal(b1-3)GalNAc(b1-4)[Neu5Ac(a2-3)]Gal(b1-4)Glc
# Summary of the method: (§1)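 Arrays were curated from the Consortium for Functional Glycomics database, 3228 in total, and kept only where the protein sequence was available. Binding is expressed as a within-array Z-score. This score was averaged across arrays of the same protein sequence at different concentrations or buffers and across linkers, and negative values can be read as non-binding.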
# Fuc(a1-2)Gal(b1-4)GlcNAc = target: Fuc(a1-2)Gal(b1-4)GlcNAc
# Summary of the method: as §1
# [2] = target: Fuc(a1-2)Gal(b1-4)GlcNAc(b1-2)Man(a1-3)[Fuc(a1-2)Gal(b1-4)GlcNAc(b1-2)Man(a1-6)]Man(b1-4)GlcNAc(b1-4)[Fuc(a1-6)]GlcNAc
# Summary of the method: as §1
# [3] = target: Fuc(a1-2)[Gal(a1-3)]Gal(b1-3)GlcNAc
# Summary of the method: as §1
# [4] = target: Fuc(a1-2)[Gal(a1-3)]Gal(b1-3)GlcNAc(b1-6)GalNAc
# Summary of the method: as §1
# [5] = target: Fuc(a1-2)[GalNAc(a1-3)]Gal(b1-4)GlcNAc(b1-2)Man
# Summary of the method: as §1
# [6] = target: Fuc(a1-2)[GalNAc(a1-3)]Gal(b1-4)GlcNAc(b1-2)Man(a1-3)[Fuc(a1-2)[GalNAc(a1-3)]Gal(b1-4)GlcNAc(b1-2)Man(a1-6)]Man(b1-4)GlcNAc(b1-4)[Fuc(a1-6)]GlcNAc
# Summary of the method: as §1
# [7] = target: Fuc(a1-3)[Gal(b1-4)]GlcNAc(b1-6)[Gal(b1-3)GlcNAc(b1-3)]Gal(b1-4)Glc
# Summary of the method: as §1
# [8] = target: Gal(a1-3)Gal(b1-4)GlcNAc(b1-6)GalNAc
# Summary of the method: as §1
# Gal(b1-3)Gal(b1-4)GlcNAc = target: Gal(b1-3)Gal(b1-4)GlcNAc
# Summary of the method: as §1
# [9] = target: Gal(b1-3)GalNAc(b1-4)[Neu5Ac(a2-3)]Gal(b1-4)Glc
# Summary of the method: as §1
# Gal(b1-4)Glc = target: Gal(b1-4)Glc
# Summary of the method: as §1
# [10] = target: Gal(b1-4)GlcNAc(a1-6)Gal(b1-4)GlcNAc
# Summary of the method: as §1
# [11] = target: Gal(b1-4)GlcNAc(b1-2)Man(a1-3)[Gal(b1-4)GlcNAc(b1-2)Man(a1-6)][Gal(b1-4)GlcNAc(b1-4)]Man(b1-4)GlcNAc(b1-4)[Fuc(a1-6)]GlcNAc
# Summary of the method: as §1
# [12] = target: Gal(b1-4)GlcNAc(b1-2)Man(a1-6)[GlcNAc(b1-2)Man(a1-3)]Man(b1-4)GlcNAc(b1-4)GlcNAc
# Summary of the method: as §1
# [13] = target: Gal(b1-4)GlcNAc(b1-3)Gal(b1-4)GlcNAc(b1-2)Man(a1-3)[Gal(b1-4)GlcNAc(b1-3)Gal(b1-4)GlcNAc(b1-2)Man(a1-6)]Man(b1-4)GlcNAc(b1-4)GlcNAc
# Summary of the method: as §1
# [14] = target: Gal(b1-4)GlcNAc(b1-3)Gal(b1-4)GlcNAc(b1-2)[Gal(b1-4)GlcNAc(b1-3)Gal(b1-4)GlcNAc(b1-6)]Man(a1-6)[Gal(b1-4)GlcNAc(b1-3)Gal(b1-4)GlcNAc(b1-2)Man(a1-3)]Man(b1-4)GlcNAc(b1-4)[Fuc(a1-6)]GlcNAc
# Summary of the method: as §1
# [15] = target: Gal(b1-4)GlcNAc(b1-3)Gal(b1-4)GlcNAc(b1-3)Gal(b1-4)GlcNAc(b1-3)Gal(b1-4)GlcNAc(b1-2)Man(a1-3)[Gal(b1-4)GlcNAc(b1-3)Gal(b1-4)GlcNAc(b1-3)Gal(b1-4)GlcNAc(b1-3)Gal(b1-4)GlcNAc(b1-2)Man(a1-6)]Man(b1-4)GlcNAc(b1-4)GlcNAc
# Summary of the method: as §1
# [16] = target: Gal(b1-4)GlcNAc(b1-3)Gal(b1-4)GlcNAc(b1-3)Gal(b1-4)GlcNAc(b1-3)Gal(b1-4)GlcNAc(b1-2)Man(a1-3)[Gal(b1-4)GlcNAc(b1-3)Gal(b1-4)GlcNAc(b1-3)Gal(b1-4)GlcNAc(b1-3)Gal(b1-4)GlcNAc(b1-2)Man(a1-6)]Man(b1-4)GlcNAc(b1-4)[Fuc(a1-6)]GlcNAc
# Summary of the method: as §1
# [17] = target: Gal(b1-4)GlcNAc(b1-3)Gal(b1-4)GlcNAc(b1-3)Gal(b1-4)GlcNAc(b1-3)Gal(b1-4)GlcNAc(b1-3)Gal(b1-4)GlcNAc(b1-2)Man(a1-3)[Gal(b1-4)GlcNAc(b1-3)Gal(b1-4)GlcNAc(b1-3)Gal(b1-4)GlcNAc(b1-3)Gal(b1-4)GlcNAc(b1-3)Gal(b1-4)GlcNAc(b1-2)Man(a1-6)]Man(b1-4)GlcNAc(b1-4)[Fuc(a1-6)]GlcNAc
# Summary of the method: as §1
# Gal3S(b1-4)Glc = target: Gal3S(b1-4)Glc
# Summary of the method: as §1
# [18] = target: Glc(a1-4)Glc(a1-4)Glc(a1-4)Glc
# Summary of the method: as §1
# [19] = target: GlcNAc(b1-2)[GlcNAc(b1-6)]Man(a1-6)[GlcNAc(b1-2)Man(a1-3)]Man(b1-4)GlcNAc(b1-4)[Fuc(a1-6)]GlcNAc
# Summary of the method: as §1
# [20] = target: GlcNAc(b1-3)Gal(b1-4)GlcNAc(b1-2)[GlcNAc(b1-3)Gal(b1-4)GlcNAc(b1-6)]Man(a1-6)[GlcNAc(b1-3)Gal(b1-4)GlcNAc(b1-2)Man(a1-3)]Man(b1-4)GlcNAc(b1-4)GlcNAc
# Summary of the method: as §1
# [21] = target: GlcNAc(b1-3)Gal(b1-4)GlcNAc(b1-3)Gal(b1-4)GlcNAc(b1-2)Man(a1-3)[GlcNAc(b1-3)Gal(b1-4)GlcNAc(b1-3)Gal(b1-4)GlcNAc(b1-2)Man(a1-6)]Man(b1-4)GlcNAc(b1-4)GlcNAc
# Summary of the method: as §1
# [22] = target: GlcNAc(b1-3)Gal(b1-4)GlcNAc(b1-3)Gal(b1-4)GlcNAc(b1-2)[GlcNAc(b1-3)Gal(b1-4)GlcNAc(b1-3)Gal(b1-4)GlcNAc(b1-6)]Man(a1-6)[GlcNAc(b1-3)Gal(b1-4)GlcNAc(b1-3)Gal(b1-4)GlcNAc(b1-2)Man(a1-3)]Man(b1-4)GlcNAc(b1-4)[Fuc(a1-6)]GlcNAc
# Summary of the method: as §1
# [23] = target: GlcNAc(b1-3)Gal(b1-4)GlcNAc(b1-3)Gal(b1-4)GlcNAc(b1-3)Gal(b1-4)GlcNAc(b1-2)Man(a1-3)[GlcNAc(b1-3)Gal(b1-4)GlcNAc(b1-3)Gal(b1-4)GlcNAc(b1-3)Gal(b1-4)GlcNAc(b1-2)Man(a1-6)]Man(b1-4)GlcNAc(b1-4)[Fuc(a1-6)]GlcNAc
# Summary of the method: as §1
# [24] = target: GlcNAc(b1-3)Gal(b1-4)GlcNAc(b1-3)Gal(b1-4)GlcNAc(b1-3)Gal(b1-4)GlcNAc(b1-2)[GlcNAc(b1-3)Gal(b1-4)GlcNAc(b1-3)Gal(b1-4)GlcNAc(b1-3)Gal(b1-4)GlcNAc(b1-6)]Man(a1-6)[GlcNAc(b1-3)Gal(b1-4)GlcNAc(b1-3)Gal(b1-4)GlcNAc(b1-3)Gal(b1-4)GlcNAc(b1-2)Man(a1-3)]Man(b1-4)GlcNAc(b1-4)[Fuc(a1-6)]GlcNAc
# Summary of the method: as §1
# GlcNAc(b1-3)GalNAc = target: GlcNAc(b1-3)GalNAc
# Summary of the method: as §1
# [25] = target: GlcNAc(b1-3)[GlcNAc(b1-4)][GlcNAc(b1-6)]GlcNAc
# Summary of the method: as §1
binder,measurement,setting,value
B1,glycan array binding signal (z-score),[1],-0.318
same,glycan array binding signal (z-score),Fuc(a1-2)Gal(b1-4)GlcNAc,-0.848
same,glycan array binding signal (z-score),[2],0.09
same,glycan array binding signal (z-score),[3],-0.701
same,glycan array binding signal (z-score),[4],-0.097
same,glycan array binding signal (z-score),[5],-0.201
same,glycan array binding signal (z-score),[6],0.167
same,glycan array binding signal (z-score),[7],-0.265
same,glycan array binding signal (z-score),[8],0.221
same,glycan array binding signal (z-score),Gal(b1-3)Gal(b1-4)GlcNAc,-0.617
same,glycan array binding signal (z-score),[9],-0.134
same,glycan array binding signal (z-score),Gal(b1-4)Glc,-0.681
same,glycan array binding signal (z-score),[10],-0.631
same,glycan array binding signal (z-score),[11],-0.334
same,glycan array binding signal (z-score),[12],0.606
same,glycan array binding signal (z-score),[13],2.96
same,glycan array binding signal (z-score),[14],0.465
same,glycan array binding signal (z-score),[15],5.06
same,glycan array binding signal (z-score),[16],3.31
same,glycan array binding signal (z-score),[17],1.2
same,glycan array binding signal (z-score),Gal3S(b1-4)Glc,-0.252
same,glycan array binding signal (z-score),[18],-0.556
same,glycan array binding signal (z-score),[19],0.023
same,glycan array binding signal (z-score),[20],2.94
same,glycan array binding signal (z-score),[21],3.63
same,glycan array binding signal (z-score),[22],3.3
same,glycan array binding signal (z-score),[23],3.79
same,glycan array binding signal (z-score),[24],3.71
same,glycan array binding signal (z-score),GlcNAc(b1-3)GalNAc,-0.863
same,glycan array binding signal (z-score),[25],-0.466
